{
  "source": "paper PMC7819943",
  "about": "“Rice protein-binding microarrays: a tool to detect cis-acting elements near promoter regions in rice”",
  "note": "Over roughly 39,000 sequences, “fluorescence intensity (a.u.)” has its median near 4,300; the highest 2% begin near 39,000. Many of the other results were omitted from the sample, so the highest values are more common in it than they were.",
  "data": [
    {"target": "T1, OsSMF1 (Oryza sativa, UniProt Q6ZLB0 1-436)", "T1 sequence": "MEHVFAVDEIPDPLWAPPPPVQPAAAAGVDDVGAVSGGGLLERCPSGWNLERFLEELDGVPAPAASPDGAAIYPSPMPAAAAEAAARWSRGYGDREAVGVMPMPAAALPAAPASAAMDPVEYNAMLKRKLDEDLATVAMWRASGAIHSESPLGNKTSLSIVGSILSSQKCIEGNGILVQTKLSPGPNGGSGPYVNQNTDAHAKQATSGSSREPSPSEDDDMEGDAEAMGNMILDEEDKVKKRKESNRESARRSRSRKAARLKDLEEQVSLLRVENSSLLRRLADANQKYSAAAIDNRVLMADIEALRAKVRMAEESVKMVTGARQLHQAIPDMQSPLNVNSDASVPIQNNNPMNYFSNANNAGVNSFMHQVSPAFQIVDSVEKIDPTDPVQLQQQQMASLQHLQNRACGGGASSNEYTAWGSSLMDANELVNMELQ", "test": "protein-binding microarray (RPBM); PBS, 2% BSA, 51.3 ng/ul salmon testes DNA, 50 uM zinc acetate, 200 nM TF, 25 C, 1 h; high values mean tight binding", "conditions": "protein: recombinant; tags: N-terminal polyhistidine and DsRed monomer fusion (pET32a); chain copies: 2; label: CyDye5-dUTP incorporated in the synthesized complementary strand; 3' TTTTT single-stranded linker to array surface; dsDNA, one strand shown", "summary_of_the_method": "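Using Ni–NTA, transcription factors fused N-terminally to polyhistidine and DsRed were purified after expression in E. coli BL21-CodonPlus. These were incubated at 200 nM with a blocked, double-stranded custom Agilent array for 1 h at 25 °C in a buffer containing 50 µM zinc acetate, and the array was washed. The binding signal is per-feature fluorescence intensity (arbitrary units) on an Axon 4000B scanner.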", "values": [
      {"sequence": "GGAGCTGAGGAGGGACAGCGAGCCAGCGAGGGAGGTGGGGCGGAGTCACCTAGTGCAG", "binding signal": "3160 fluorescence intensity (a.u.)"},
      {"sequence": "GGGGACATTACTCCGTGGTTTACATGTCATCCAAATAGTTCGGAGTCACCTAGTGCAG", "binding signal": "5320 fluorescence intensity (a.u.)"},
      {"sequence": "TATATACAAGTTCACCCCGAAACCTAGTCAGAGTATGACACGGAGTCACCTAGTGCAG", "binding signal": "4240 fluorescence intensity (a.u.)"},
      {"sequence": "ACTTGCCACGGTGCCGCCTAACAGGCAGCCGTACCTGCCTCGGAGTCACCTAGTGCAG", "binding signal": "3320 fluorescence intensity (a.u.)"},
      {"sequence": "TGAAATACTTACAAGTCGATCGAACAACACCTGTCATCATCGGAGTCACCTAGTGCAG", "binding signal": "4160 fluorescence intensity (a.u.)"},
      {"sequence": "GCGGCCTATTGTTAGCGAGGAGTCACCCAGATTCTTCTCCCGGAGTCACCTAGTGCAG", "binding signal": "6870 fluorescence intensity (a.u.)"},
      {"sequence": "TACTATTAGGTATGTGGTATCCATAACCCTGACACATACCCGGAGTCACCTAGTGCAG", "binding signal": "3600 fluorescence intensity (a.u.)"},
      {"sequence": "CGTGAAAGTGCTTCGAAAGGTGTCAGCAGGTGCGCGGAGCCGGAGTCACCTAGTGCAG", "binding signal": "3530 fluorescence intensity (a.u.)"},
      {"sequence": "GTCAGGTGGCGGCGGCGGCGGTGGTGGCGGTGGAGGTGGACGGAGTCACCTAGTGCAG", "binding signal": "5570 fluorescence intensity (a.u.)"},
      {"sequence": "ATCCATAACTATGTAACGTCATAGCCACCCAGCCTCGCTTCGGAGTCACCTAGTGCAG", "binding signal": "5580 fluorescence intensity (a.u.)"},
      {"sequence": "CTTGCACAAGTACAGTACGTGTACATGCATGTATGCTACCCGGAGTCACCTAGTGCAG", "binding signal": "5700 fluorescence intensity (a.u.)"},
      {"sequence": "ATGCATGGTATGTCACGTTGTGACTTGCCTACACTAAAGCCGGAGTCACCTAGTGCAG", "binding signal": "4520 fluorescence intensity (a.u.)"},
      {"sequence": "TTGCTAGTTGGTACAAAGTAAGCATGCAACACTTGTATGCCGGAGTCACCTAGTGCAG", "binding signal": "42200 fluorescence intensity (a.u.)"},
      {"sequence": "GTTTGTTGTCGATACAATCACTAGTTGTGTTTGTTAATTTCGGAGTCACCTAGTGCAG", "binding signal": "4170 fluorescence intensity (a.u.)"},
      {"sequence": "TTTCTCGGAATTTCTGGAAATTTTCTTGGAATTAGTAGAACGGAGTCACCTAGTGCAG", "binding signal": "65500 fluorescence intensity (a.u.)"},
      {"sequence": "AGCTCGTGACGTTAATCTCCGTATAACCAAGCCATGTTGTCGGAGTCACCTAGTGCAG", "binding signal": "6620 fluorescence intensity (a.u.)"},
      {"sequence": "AACCAACGGTCGCTGTTACGCCACGTCACCTCACCGACGCCGGAGTCACCTAGTGCAG", "binding signal": "39200 fluorescence intensity (a.u.)"},
      {"sequence": "TTTTCTATAAATTTAGTCAAATATAACAAAGTTTGATTAGCGGAGTCACCTAGTGCAG", "binding signal": "42600 fluorescence intensity (a.u.)"},
      {"sequence": "GGGCTCCCAGTATAGCTTAGGTTGATTTAATTATGGTTAACGGAGTCACCTAGTGCAG", "binding signal": "49500 fluorescence intensity (a.u.)"},
      {"sequence": "TTCATTGACCGAGAACGATAGCACGCATCACATCAGCATCCGGAGTCACCTAGTGCAG", "binding signal": "3250 fluorescence intensity (a.u.)"},
      {"sequence": "ATGTCTCGTTATCTCCTAAACATGTCATTACACTGGAAACCGGAGTCACCTAGTGCAG", "binding signal": "3240 fluorescence intensity (a.u.)"},
      {"sequence": "CTTGGCCCAGAAACAACACACACACTCAAATCTGGATCCACGGAGTCACCTAGTGCAG", "binding signal": "3790 fluorescence intensity (a.u.)"},
      {"sequence": "CACCACTACCACGATCAGGCCCAAGAGATGATAAAGTGGCCGGAGTCACCTAGTGCAG", "binding signal": "46500 fluorescence intensity (a.u.)"},
      {"sequence": "CGTGTTCGATTCCGCTGCTATCCACGTCGCTACGCGCCACCGGAGTCACCTAGTGCAG", "binding signal": "7020 fluorescence intensity (a.u.)"},
      {"sequence": "CACAGTGCACGCACGCAGCTACAAAGATGTCGTACGACCACGGAGTCACCTAGTGCAG", "binding signal": "3260 fluorescence intensity (a.u.)"},
      {"sequence": "GGGATAAAGAGAGGATGACACGTGGGACCCACATGTCAGCCGGAGTCACCTAGTGCAG", "binding signal": "12400 fluorescence intensity (a.u.)"},
      {"sequence": "TTGCGACGGCCATCCTCCGCGCGCGTGACACCAACGCCACCGGAGTCACCTAGTGCAG", "binding signal": "4880 fluorescence intensity (a.u.)"},
      {"sequence": "CCAATTCACTCCACCATACTGTTGGCACCTATGATAGAACCGGAGTCACCTAGTGCAG", "binding signal": "3430 fluorescence intensity (a.u.)"},
      {"sequence": "AATTTAACTCTTTCCCGCGTGGATGGCCGCATATATATGCCGGAGTCACCTAGTGCAG", "binding signal": "3460 fluorescence intensity (a.u.)"},
      {"sequence": "CCACAAACATGCAAGACCAAATTCAACTTCTACAAGTTGTCGGAGTCACCTAGTGCAG", "binding signal": "13900 fluorescence intensity (a.u.)"},
      {"sequence": "GAGCGAGGCGAGGGTGGGGAGGCGGAGGAGGATGTCCAGGCGGAGTCACCTAGTGCAG", "binding signal": "4580 fluorescence intensity (a.u.)"},
      {"sequence": "CATATAACAAGTGACTGGCACACAAACCCACAATGAAGTGCGGAGTCACCTAGTGCAG", "binding signal": "43500 fluorescence intensity (a.u.)"},
      {"sequence": "CTGTTGCCTACTCCCTCCTCAATCCTGCAGAAGTTTCTGACGGAGTCACCTAGTGCAG", "binding signal": "3240 fluorescence intensity (a.u.)"},
      {"sequence": "AGAAAACCTACACCCCGGGCTTCCGTTGCAACGTGACAACCGGAGTCACCTAGTGCAG", "binding signal": "13300 fluorescence intensity (a.u.)"},
      {"sequence": "TTTCCCTGATAATAATAACCGACACGCGTAAGCTCTTGAACGGAGTCACCTAGTGCAG", "binding signal": "3360 fluorescence intensity (a.u.)"},
      {"sequence": "GCATGCTCTTCTGATCTGTAATCTCAGGCTCTATTACTCTCGGAGTCACCTAGTGCAG", "binding signal": "3450 fluorescence intensity (a.u.)"},
      {"sequence": "AAAGGCACAGCAGGATGAAGATCTTGAAATGTTTCTTTGGCGGAGTCACCTAGTGCAG", "binding signal": "6510 fluorescence intensity (a.u.)"},
      {"sequence": "GCTCCCTCAGCCGTGGCACGTGTTCACAAGCCGTGACCAGCGGAGTCACCTAGTGCAG", "binding signal": "4570 fluorescence intensity (a.u.)"},
      {"sequence": "TACTTAAGTGCCAAGTGTCAAAGTGTGTGTGGTTTTCTGCCGGAGTCACCTAGTGCAG", "binding signal": "4130 fluorescence intensity (a.u.)"},
      {"sequence": "TGGTATGAATGGATAATTTGTTTCTGTCTTATGTGTTGCTCGGAGTCACCTAGTGCAG", "binding signal": "3150 fluorescence intensity (a.u.)"},
      {"sequence": "TGCGATTTTAGACGATTATCGTGCGATTATCACGGTTATCCGGAGTCACCTAGTGCAG", "binding signal": "3360 fluorescence intensity (a.u.)"},
      {"sequence": "AAAATTATGTTGTCATTTTAATATATTTGAATAATACATTCGGAGTCACCTAGTGCAG", "binding signal": "3560 fluorescence intensity (a.u.)"},
      {"sequence": "TTGGCGGTGATCGAGGTTAGACATCTCACCGTCAATCTTGCGGAGTCACCTAGTGCAG", "binding signal": "3180 fluorescence intensity (a.u.)"},
      {"sequence": "ACCTCCCCGACGGCGTCCGCGTGCCGCGCTCCACGCGCACCGGAGTCACCTAGTGCAG", "binding signal": "3460 fluorescence intensity (a.u.)"},
      {"sequence": "GAGATGGGAGGAGAGCTAGCTAGCCGCCGAGGCTGAGCTCCGGAGTCACCTAGTGCAG", "binding signal": "40600 fluorescence intensity (a.u.)"},
      {"sequence": "AATATCATCCGTGTCACTACCTAGCTCCTGCATGCTCTGCCGGAGTCACCTAGTGCAG", "binding signal": "4560 fluorescence intensity (a.u.)"},
      {"sequence": "CGCGCGTGCGGTTCTTGTGTCCGAGGGTGGTGGTGTGTGGCGGAGTCACCTAGTGCAG", "binding signal": "3360 fluorescence intensity (a.u.)"},
      {"sequence": "ATTATTAAAATATATAAATATTGAATTTAATAAAATAATTCGGAGTCACCTAGTGCAG", "binding signal": "26400 fluorescence intensity (a.u.)"},
      {"sequence": "CGCTCCTCGCCGCCTTGAACCTCACAGCGAAACCTGATCACGGAGTCACCTAGTGCAG", "binding signal": "3270 fluorescence intensity (a.u.)"},
      {"sequence": "CGGTGTTTGTAATTCATTTTATATAATGAAAATGGATTATCGGAGTCACCTAGTGCAG", "binding signal": "44600 fluorescence intensity (a.u.)"},
      {"sequence": "TAATTAAATTGTCATATCACTTCTTAACTTATTGGACTAACGGAGTCACCTAGTGCAG", "binding signal": "3220 fluorescence intensity (a.u.)"},
      {"sequence": "AACTTTCATAAGCAAAATATCAAACGACTTATAATTTTATCGGAGTCACCTAGTGCAG", "binding signal": "26300 fluorescence intensity (a.u.)"},
      {"sequence": "TTGGCGTGACTAGGCGCAATTTCTGCAAATTGGAGCTCGGCGGAGTCACCTAGTGCAG", "binding signal": "7820 fluorescence intensity (a.u.)"},
      {"sequence": "CTCTGTGCTGAAATGGTTAGGTATGTTTTCTTTCTGCTCTCGGAGTCACCTAGTGCAG", "binding signal": "40700 fluorescence intensity (a.u.)"}
    ]}
  ]
}
